Measured values: paper PMC7862700, “An all-to-all approach to the identification of sequence-specific readers for epigenetic DNA modifications on cytosine”

Experiments:
Assay in all cases: DAPPL (digital affinity profiling via proximity ligation, sequencing); 10 mM Tris-HCl pH 7.5, 50 mM NaCl, 1 mM DTT, 4% glycerol, room temperature, 30 min; GST-TFs on glutathione beads, 16-mer random dsDNA library, 0.1% formaldehyde crosslink after washing; high values mean tight binding
Settings in all cases: protein: recombinant; tags: N-terminal GST; dsDNA, one strand shown
FEV = biological target: T1, FEV (Homo sapiens, UniProt Q99581 1-238)
T1 sequence: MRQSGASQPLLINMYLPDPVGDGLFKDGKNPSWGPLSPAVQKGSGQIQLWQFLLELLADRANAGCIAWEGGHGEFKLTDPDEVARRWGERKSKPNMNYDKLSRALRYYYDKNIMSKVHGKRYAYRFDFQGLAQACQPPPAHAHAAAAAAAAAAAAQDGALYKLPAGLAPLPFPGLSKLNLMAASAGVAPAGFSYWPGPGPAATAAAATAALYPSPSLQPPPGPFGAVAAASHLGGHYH
Outline: (§1)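 Sequencing on an Illumina NextSeq500 followed washing, crosslinking with 0.1% formaldehyde, proximity ligation (BsaI/T4 ligase, 1 h, 37 °C) and PCR amplification of pools that had been incubated for 30 min at room temperature with 200 nmole of a random double-stranded 16-mer DNA library in Tris/NaCl/DTT/glycerol buffer. Each pool held DNA-barcoded human transcription factors, expressed in yeast as GST fusions and captured on glutathione beads, plus a tag-only sample. Binding signal is a hexamer's read frequency for a factor divided by its frequency in the tag-only sample.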

ETV5 = ETV5 (Homo sapiens, UniProt P41161 1-510)
Sequence of ETV5 (P41161 whole entry): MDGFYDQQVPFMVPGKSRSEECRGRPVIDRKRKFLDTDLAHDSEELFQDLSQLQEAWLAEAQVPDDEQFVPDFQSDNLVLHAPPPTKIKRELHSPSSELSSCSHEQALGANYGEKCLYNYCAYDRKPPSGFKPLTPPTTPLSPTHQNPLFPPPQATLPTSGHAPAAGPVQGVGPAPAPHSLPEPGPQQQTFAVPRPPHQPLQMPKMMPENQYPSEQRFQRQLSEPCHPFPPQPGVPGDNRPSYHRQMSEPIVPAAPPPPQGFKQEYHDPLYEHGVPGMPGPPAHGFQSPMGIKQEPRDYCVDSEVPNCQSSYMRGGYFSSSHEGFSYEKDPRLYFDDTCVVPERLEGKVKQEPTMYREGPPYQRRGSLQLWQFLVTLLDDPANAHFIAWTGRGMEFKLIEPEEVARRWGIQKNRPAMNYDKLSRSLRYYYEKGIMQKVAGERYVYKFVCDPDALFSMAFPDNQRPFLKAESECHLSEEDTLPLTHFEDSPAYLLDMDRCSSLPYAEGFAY
Outline: as §1

SPIC = biological target: T2, SPIC (Homo sapiens, UniProt Q8N5J4 1-248)
T2 sequence: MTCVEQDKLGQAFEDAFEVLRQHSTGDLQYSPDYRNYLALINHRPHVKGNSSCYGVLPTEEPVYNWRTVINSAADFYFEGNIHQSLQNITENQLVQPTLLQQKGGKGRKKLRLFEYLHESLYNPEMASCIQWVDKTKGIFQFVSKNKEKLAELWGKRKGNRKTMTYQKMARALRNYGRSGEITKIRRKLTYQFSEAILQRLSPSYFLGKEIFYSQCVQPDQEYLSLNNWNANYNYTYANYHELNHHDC
Outline: as §1

ELF4 = ELF4 (Homo sapiens, UniProt Q99607 1-663)
Sequence of ELF4 (Q99607 whole entry): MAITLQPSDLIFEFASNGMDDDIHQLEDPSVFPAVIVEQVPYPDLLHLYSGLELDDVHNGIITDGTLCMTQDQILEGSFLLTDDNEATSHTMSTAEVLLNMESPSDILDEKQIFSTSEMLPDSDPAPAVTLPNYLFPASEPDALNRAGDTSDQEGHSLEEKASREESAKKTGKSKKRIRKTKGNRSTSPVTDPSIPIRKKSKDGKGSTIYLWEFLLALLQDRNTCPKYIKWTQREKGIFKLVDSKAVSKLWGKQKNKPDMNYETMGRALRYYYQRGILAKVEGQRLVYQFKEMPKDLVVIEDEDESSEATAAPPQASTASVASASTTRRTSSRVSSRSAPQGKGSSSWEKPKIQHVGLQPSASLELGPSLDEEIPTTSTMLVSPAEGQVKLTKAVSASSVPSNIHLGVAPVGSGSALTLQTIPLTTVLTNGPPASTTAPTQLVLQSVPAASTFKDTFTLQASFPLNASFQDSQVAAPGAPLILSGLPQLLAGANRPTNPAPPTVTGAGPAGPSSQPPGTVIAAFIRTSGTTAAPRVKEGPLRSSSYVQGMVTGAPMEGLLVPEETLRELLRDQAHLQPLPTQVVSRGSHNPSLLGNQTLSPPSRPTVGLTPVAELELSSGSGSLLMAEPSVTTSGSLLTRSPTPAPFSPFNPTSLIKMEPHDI
Outline: as §1

ELK4 = biological target: T3, ELK4 (Homo sapiens, UniProt P28324-2 1-405)
T3 sequence: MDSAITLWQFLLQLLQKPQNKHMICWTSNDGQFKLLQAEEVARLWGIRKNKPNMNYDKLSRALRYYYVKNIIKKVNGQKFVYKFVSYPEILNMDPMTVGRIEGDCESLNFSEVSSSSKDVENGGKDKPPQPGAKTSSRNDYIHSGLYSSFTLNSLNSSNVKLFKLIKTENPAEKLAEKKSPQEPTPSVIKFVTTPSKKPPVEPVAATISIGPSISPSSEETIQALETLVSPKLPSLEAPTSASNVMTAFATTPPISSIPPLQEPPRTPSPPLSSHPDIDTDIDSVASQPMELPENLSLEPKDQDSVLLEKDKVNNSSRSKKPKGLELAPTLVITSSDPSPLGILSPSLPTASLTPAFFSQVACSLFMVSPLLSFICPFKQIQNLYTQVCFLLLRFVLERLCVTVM
Outline: as §1

ETV2 = biological target: T4, ETV2 (Homo sapiens, UniProt O00321 1-342)
T4 sequence: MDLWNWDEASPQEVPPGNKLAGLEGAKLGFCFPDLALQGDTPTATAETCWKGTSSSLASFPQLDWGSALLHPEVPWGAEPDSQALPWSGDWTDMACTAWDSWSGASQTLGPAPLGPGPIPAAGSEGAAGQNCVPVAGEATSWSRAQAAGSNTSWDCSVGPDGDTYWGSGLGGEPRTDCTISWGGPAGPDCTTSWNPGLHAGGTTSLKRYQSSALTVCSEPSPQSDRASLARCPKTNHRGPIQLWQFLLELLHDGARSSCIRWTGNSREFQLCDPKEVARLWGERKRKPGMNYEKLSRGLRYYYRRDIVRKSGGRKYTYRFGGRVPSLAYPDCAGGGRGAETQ
Outline: as §1

ELF3 = biological target: T5, ELF3 (Homo sapiens, UniProt P78545 1-371)
T5 sequence: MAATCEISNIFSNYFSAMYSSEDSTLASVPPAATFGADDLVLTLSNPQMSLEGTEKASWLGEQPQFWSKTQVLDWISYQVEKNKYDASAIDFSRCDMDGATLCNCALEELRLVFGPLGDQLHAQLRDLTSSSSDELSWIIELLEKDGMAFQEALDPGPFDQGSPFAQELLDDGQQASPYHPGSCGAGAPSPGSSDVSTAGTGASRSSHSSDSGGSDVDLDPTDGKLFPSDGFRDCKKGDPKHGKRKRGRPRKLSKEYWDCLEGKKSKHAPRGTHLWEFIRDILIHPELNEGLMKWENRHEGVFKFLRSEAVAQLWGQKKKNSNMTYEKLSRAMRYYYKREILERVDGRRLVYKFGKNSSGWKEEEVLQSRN
Outline: as §1

CRX = CRX (Homo sapiens, UniProt O43186 1-299)
Sequence of CRX (O43186 whole entry): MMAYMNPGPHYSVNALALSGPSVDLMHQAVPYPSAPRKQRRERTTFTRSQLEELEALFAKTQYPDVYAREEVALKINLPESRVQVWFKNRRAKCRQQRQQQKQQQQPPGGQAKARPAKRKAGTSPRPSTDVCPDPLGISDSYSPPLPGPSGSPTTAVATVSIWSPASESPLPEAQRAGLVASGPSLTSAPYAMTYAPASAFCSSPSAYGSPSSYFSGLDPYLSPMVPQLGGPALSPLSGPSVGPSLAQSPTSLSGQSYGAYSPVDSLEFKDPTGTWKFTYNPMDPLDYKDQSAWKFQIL
Outline: as §1

ETV1 = ETV1 (Homo sapiens, UniProt P50549 1-477)
Sequence of ETV1 (P50549 whole entry): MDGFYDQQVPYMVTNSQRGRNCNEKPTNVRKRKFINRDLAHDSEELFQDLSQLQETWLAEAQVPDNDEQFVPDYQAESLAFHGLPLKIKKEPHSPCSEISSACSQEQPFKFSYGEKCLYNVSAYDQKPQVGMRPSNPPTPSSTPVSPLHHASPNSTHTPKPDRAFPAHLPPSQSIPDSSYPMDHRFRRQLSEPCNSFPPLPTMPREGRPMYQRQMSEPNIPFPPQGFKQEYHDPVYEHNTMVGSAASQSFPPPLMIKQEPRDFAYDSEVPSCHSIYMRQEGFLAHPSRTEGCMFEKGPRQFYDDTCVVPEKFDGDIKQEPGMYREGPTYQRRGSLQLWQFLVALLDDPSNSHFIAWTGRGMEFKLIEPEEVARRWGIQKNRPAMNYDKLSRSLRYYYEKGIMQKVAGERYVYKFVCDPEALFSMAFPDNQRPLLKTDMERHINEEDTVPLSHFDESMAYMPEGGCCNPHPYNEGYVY
Outline: as §1

ERF = biological target: T6, ERF (Homo sapiens, UniProt P50548 1-548)
T6 sequence: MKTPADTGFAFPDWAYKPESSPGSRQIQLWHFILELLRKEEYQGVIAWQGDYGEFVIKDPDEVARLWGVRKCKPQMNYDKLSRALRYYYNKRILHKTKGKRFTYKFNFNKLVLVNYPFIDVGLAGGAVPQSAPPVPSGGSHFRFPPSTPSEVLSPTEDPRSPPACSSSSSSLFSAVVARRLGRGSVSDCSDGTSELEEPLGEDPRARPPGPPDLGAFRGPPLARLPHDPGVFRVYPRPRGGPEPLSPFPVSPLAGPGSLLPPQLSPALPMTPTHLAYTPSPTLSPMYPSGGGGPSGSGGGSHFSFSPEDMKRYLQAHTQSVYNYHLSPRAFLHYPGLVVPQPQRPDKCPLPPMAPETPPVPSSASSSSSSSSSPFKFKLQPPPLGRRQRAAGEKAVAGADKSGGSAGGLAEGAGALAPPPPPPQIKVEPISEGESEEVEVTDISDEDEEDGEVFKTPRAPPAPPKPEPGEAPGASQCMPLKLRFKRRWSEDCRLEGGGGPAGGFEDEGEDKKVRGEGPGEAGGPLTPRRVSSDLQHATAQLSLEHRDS
Outline: as §1

ETV3L = biological target: T7, ETV3L (Homo sapiens, UniProt Q6ZN32 1-361)
T7 sequence: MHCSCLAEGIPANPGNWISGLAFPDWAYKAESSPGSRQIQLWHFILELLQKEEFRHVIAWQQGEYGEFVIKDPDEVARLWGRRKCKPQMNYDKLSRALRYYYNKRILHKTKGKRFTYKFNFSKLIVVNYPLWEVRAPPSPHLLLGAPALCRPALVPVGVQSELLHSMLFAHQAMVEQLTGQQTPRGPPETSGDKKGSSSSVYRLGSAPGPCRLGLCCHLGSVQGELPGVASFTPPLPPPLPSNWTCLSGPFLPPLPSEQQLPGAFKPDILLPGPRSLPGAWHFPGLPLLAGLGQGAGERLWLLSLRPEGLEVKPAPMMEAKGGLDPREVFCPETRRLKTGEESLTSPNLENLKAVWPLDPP
Outline: as §1

ETS2 = biological target: T8, ETS2 (Homo sapiens, UniProt P15036 1-469)
T8 sequence: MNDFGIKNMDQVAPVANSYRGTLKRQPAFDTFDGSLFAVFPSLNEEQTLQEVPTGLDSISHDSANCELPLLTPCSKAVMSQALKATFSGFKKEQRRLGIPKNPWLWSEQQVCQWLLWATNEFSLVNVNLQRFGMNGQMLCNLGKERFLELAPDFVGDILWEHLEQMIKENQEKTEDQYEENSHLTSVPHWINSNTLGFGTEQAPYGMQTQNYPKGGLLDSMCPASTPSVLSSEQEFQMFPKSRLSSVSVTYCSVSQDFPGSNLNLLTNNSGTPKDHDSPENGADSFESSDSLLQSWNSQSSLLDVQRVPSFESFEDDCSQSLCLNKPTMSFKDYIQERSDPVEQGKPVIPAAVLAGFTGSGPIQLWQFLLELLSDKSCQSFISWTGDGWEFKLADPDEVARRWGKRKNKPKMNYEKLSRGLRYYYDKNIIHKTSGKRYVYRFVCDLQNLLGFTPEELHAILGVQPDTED
Outline: as §1

SPDEF = biological target: T9, SPDEF (Homo sapiens, UniProt O95238 1-335)
T9 sequence: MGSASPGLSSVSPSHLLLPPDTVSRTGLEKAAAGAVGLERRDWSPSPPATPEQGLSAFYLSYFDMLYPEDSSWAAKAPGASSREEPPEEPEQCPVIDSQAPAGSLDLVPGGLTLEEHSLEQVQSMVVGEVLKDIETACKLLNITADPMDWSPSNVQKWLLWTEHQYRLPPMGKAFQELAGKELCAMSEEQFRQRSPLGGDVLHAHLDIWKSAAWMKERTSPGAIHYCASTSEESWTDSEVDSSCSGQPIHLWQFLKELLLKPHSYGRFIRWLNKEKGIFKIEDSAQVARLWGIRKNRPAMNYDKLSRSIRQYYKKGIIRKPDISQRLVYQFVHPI
Outline: as §1

ETV7 = biological target: T10, ETV7 (Homo sapiens, UniProt Q9Y603 1-341)
T10 sequence: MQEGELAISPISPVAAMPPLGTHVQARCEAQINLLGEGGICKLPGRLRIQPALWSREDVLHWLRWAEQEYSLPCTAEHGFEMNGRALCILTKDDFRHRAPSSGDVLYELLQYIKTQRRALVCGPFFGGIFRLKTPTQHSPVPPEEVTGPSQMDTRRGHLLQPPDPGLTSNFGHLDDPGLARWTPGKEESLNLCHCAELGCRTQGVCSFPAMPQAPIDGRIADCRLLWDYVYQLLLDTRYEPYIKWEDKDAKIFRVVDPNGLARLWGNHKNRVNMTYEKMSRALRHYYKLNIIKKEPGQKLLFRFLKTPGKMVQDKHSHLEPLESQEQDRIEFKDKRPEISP
Outline: as §1

ELF5 = biological target: T11, ELF5 (Homo sapiens, UniProt Q9UKW6-2 1-255)
T11 sequence: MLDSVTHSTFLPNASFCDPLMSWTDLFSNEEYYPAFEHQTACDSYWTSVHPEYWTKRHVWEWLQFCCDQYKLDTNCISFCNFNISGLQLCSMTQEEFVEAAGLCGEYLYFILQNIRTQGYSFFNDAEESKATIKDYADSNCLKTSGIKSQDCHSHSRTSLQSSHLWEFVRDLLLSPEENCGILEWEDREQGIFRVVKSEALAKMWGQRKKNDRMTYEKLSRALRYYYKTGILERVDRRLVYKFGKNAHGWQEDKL
Outline: as §1

ETV3 = biological target: T12, ETV3 (Homo sapiens, UniProt P41162-2 1-143)
T12 sequence: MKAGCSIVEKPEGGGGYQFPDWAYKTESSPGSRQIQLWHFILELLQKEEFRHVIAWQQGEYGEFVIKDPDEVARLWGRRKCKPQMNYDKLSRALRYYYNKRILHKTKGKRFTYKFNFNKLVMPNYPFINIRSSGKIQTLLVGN
Outline: as §1

ETV6 = ETV6 (Homo sapiens, UniProt P41212 1-452)
Sequence of ETV6 (P41212 whole entry): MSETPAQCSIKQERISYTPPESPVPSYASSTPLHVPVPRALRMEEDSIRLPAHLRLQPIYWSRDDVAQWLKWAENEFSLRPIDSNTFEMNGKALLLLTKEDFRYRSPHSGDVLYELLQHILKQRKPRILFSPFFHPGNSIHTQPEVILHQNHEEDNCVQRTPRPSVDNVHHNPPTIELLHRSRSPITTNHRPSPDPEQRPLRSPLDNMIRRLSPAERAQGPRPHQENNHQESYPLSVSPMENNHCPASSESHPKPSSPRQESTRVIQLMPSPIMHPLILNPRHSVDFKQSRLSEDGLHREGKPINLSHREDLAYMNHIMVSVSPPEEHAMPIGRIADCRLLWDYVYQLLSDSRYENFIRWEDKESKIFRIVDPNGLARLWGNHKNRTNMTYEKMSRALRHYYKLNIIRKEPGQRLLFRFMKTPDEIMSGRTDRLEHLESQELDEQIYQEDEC
Outline: as §1

AAGCGG
binding signal (FEV): 1.12 fold enrichment (6-mer frequency, TF over GST control)
binding signal (ETV5): 1.27 fold enrichment (6-mer frequency, TF over GST control)
binding signal (SPIC): 1.31 fold enrichment (6-mer frequency, TF over GST control)
binding signal (ELF4): 1.01 fold enrichment (6-mer frequency, TF over GST control)
binding signal (ELK4): 1.14 fold enrichment (6-mer frequency, TF over GST control)
binding signal (ETV2): 1.19 fold enrichment (6-mer frequency, TF over GST control)
binding signal (ELF3): 1.17 fold enrichment (6-mer frequency, TF over GST control)
binding signal (CRX): 1.11 fold enrichment (6-mer frequency, TF over GST control)
binding signal (ETV1): 1.1 fold enrichment (6-mer frequency, TF over GST control)
binding signal (ERF): 1.08 fold enrichment (6-mer frequency, TF over GST control)
binding signal (ETV3L): 1.17 fold enrichment (6-mer frequency, TF over GST control)
binding signal (ETS2): 1.13 fold enrichment (6-mer frequency, TF over GST control)
binding signal (SPDEF): 1.08 fold enrichment (6-mer frequency, TF over GST control)
binding signal (ETV7): 1.16 fold enrichment (6-mer frequency, TF over GST control)
binding signal (ELF5): 1.13 fold enrichment (6-mer frequency, TF over GST control)
binding signal (ETV3): 1.15 fold enrichment (6-mer frequency, TF over GST control)
binding signal (ETV6): 1.23 fold enrichment (6-mer frequency, TF over GST control)

TGCATA
binding signal (FEV): 1.13 fold enrichment (6-mer frequency, TF over GST control)
binding signal (ETV5): 1.14 fold enrichment (6-mer frequency, TF over GST control)
binding signal (SPIC): 1.17 fold enrichment (6-mer frequency, TF over GST control)
binding signal (ELF4): 1.2 fold enrichment (6-mer frequency, TF over GST control)
binding signal (ELK4): 1.13 fold enrichment (6-mer frequency, TF over GST control)
binding signal (ETV2): 1.02 fold enrichment (6-mer frequency, TF over GST control)
binding signal (ELF3): 1.03 fold enrichment (6-mer frequency, TF over GST control)
binding signal (CRX): 1.01 fold enrichment (6-mer frequency, TF over GST control)
binding signal (ETV1): 1.07 fold enrichment (6-mer frequency, TF over GST control)
binding signal (ERF): 1.09 fold enrichment (6-mer frequency, TF over GST control)
binding signal (ETV3L): 1.23 fold enrichment (6-mer frequency, TF over GST control)
binding signal (ETS2): 1.17 fold enrichment (6-mer frequency, TF over GST control)
binding signal (SPDEF): 1.18 fold enrichment (6-mer frequency, TF over GST control)
binding signal (ETV7): 1.23 fold enrichment (6-mer frequency, TF over GST control)
binding signal (ELF5): 1.06 fold enrichment (6-mer frequency, TF over GST control)
binding signal (ETV3): 1.11 fold enrichment (6-mer frequency, TF over GST control)
binding signal (ETV6): 1.05 fold enrichment (6-mer frequency, TF over GST control)
